# Assay results taken from PubChem BioAssay (NCATS).
# Records with an inconclusive call do not appear. Where a call stands in place of a potency, no number is given. Activity calls are given as the source filed them. Unless noted, calls come from the whole dose curve.
# What was measured:
# [1] = qHTS for Inhibitors of the Functional Ribonucleoprotein Complex (vRNP) of Lassa (LASV) Arenavirus: LASV Primary Screen - GLuc reporter signal (AID 1347082; calls by dose curve; tested in HEK293 reporter line; note: nearly all actives have a fitted effect of over 60% in size; note: potency is the fitted concentration of half-maximal effect)
# [2] = qHTS for Inhibitors of the Functional Ribonucleoprotein Complex (vRNP) of Lassa (LASV) Arenavirus: Viability assay - alamar blue signal for LASV Primary Screen (AID 1347083; calls by dose curve; tested in HEK293 reporter line; note: nearly all actives have a fitted effect of over 80% in size; note: potency is the fitted concentration of half-maximal effect)
# [3] = qHTS for Inhibitors of the Functional Ribonucleoprotein Complex (vRNP) of Lymphocytic Choriomeningitis Arenaviruses (LCMV): Viability assay - alamar blue signal for LCMV Primary Screen (AID 1347085; calls by dose curve; tested in HEK293 reporter line; note: nearly all actives have a fitted effect of over 80% in size; note: potency is the fitted concentration of half-maximal effect)
# [4] = target: Nucleoprotein (Lymphocytic choriomeningitis virus (strain Armstrong)) (UniProt P09992); assay: qHTS for Inhibitors of the Functional Ribonucleoprotein Complex (vRNP) of Lymphocytic Choriomeningitis Arenaviruses (LCMV): LCMV Primary Screen - GLuc reporter signal (AID 1347086); note: nearly all actives have a fitted effect of over 70% in size; note: potency is the fitted concentration of half-maximal effect
# Sequence of Nucleoprotein (Lymphocytic choriomeningitis virus (strain Armstrong)) (P09992 whole entry, looked up): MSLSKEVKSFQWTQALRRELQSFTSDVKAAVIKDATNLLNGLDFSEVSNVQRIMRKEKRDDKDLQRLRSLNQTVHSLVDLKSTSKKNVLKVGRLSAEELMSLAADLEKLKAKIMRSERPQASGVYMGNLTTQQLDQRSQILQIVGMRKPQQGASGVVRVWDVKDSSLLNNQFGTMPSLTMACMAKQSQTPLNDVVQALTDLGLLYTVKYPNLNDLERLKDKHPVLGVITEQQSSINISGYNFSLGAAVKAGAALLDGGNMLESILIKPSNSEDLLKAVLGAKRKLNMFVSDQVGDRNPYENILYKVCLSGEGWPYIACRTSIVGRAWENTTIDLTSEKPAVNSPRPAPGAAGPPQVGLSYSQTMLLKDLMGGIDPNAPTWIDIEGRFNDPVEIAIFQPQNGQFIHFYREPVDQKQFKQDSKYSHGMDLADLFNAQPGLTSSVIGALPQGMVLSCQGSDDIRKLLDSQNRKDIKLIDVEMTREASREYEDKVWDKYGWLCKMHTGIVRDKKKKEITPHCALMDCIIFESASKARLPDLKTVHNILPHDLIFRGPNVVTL
# [5] = Primary qHTS for Huh7 cytotoxicity: counterscreen for inhibitors of MERS-S pseudotyped particle cell entry (AID 1479147); details: outcome: dose series up to 57.1 µM unless noted
# [6] = Primary qHTS for inhibitors of MERS-S pseudo-typed particle cell entry (AID 1479149); note: nearly all actives have a fitted effect of over 60% in size
# [7] = Primary qHTS for Vero E6 cytotoxicity: counterscreen for inhibitors of SARS-S pseudo-typed particle cell entry (AID 1479150); details: outcome: dose series up to 57.1 µM unless noted
# [8] = Cytotoxicity counterscreen for inhibitors of SARS-CoV-2 cell entry (AID 1645845); note: nearly all actives have a fitted effect of over 50% in size
# Procedure, shortened: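 ATP-content luminescence (ATPLite 1step, 15 min RT) read after 48 h compound exposure of Expi293F cells stably expressing human ACE2; normalized to cells-only wells and media-only wells.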
# [9] = Primary qHTS to identify inhibitors of SARS-CoV-2 cell entry (AID 1645846); details: activity change, negative = inhibition: at 57.1 µM (top of the series) unless noted; note: nearly all actives have a fitted effect of over 45% in size
# Procedure, shortened: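 Luminescence readout (Bright-Glo luciferase) 48 h after pseudoparticle addition. HEK293-ACE2 cells, 1500/well; compound pre-incubation 1 h; Normalized to spike PP and bald PP.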
# [10] = Confirmatory qHTS for activators (rescue) of SARS-CoV-2 Cytopathic Effect (CPE) (AID 1508606); note: potency is the fitted concentration of half-maximal effect; nearly all actives have a fitted effect of over 70% in size
# [11] = target: Alpha-galactosidase (Coffea arabica) (UniProt Q42656); assay: Counterscreen for Glucocerebrosidase Inhibitors: qHTS Assay for Coffee Bean alpha-Galactosidase at pH 4.5 (AID 957; active = well fitted curve in the direction sought with a large enough effect; an effect the other way counts as inactive or inconclusive)
# Sequence of Alpha-galactosidase (Coffea arabica) (Q42656 whole entry, looked up): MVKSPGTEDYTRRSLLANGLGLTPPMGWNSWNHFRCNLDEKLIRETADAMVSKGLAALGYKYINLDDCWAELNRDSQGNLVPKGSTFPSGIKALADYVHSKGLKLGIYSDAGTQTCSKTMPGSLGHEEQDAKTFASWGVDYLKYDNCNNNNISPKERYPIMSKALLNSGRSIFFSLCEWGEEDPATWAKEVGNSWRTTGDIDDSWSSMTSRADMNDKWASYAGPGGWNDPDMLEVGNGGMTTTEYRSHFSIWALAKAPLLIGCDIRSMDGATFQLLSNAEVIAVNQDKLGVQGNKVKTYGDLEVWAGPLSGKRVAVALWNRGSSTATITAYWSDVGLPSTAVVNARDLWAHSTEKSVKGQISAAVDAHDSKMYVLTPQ
# Procedure, shortened: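 Enzyme is added first (2 nM final), then compounds titrated from 0.7 nM to 77 uM, then 80 uM 4-methylumbelliferyl alpha-D-galactopyranoside; after 20 min at room temperature a pH 10 NaOH/glycine stop precedes fluorescence reading at 365/440 nm.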
# [12] = target: Alpha-galactosidase (Coffea arabica) (UniProt Q42656); assay: Counterscreen for Glucocerebrosidase Inhibitors: qHTS Assay for Coffee Bean alpha-Galactosidase at pH 5.9 (AID 998; active = well fitted curve in the direction sought with a large enough effect; an effect the other way counts as inactive or inconclusive)
# Procedure, shortened: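 Fluorogenic 4-MU substrate hydrolysis, 80 uM substrate and 2 nM coffee bean alpha-galactosidase, pH 5.9 citrate buffer, 20 min at room temperature, then NaOH/glycine stop. Titration 0.7 nM–77 uM, normalized to no-enzyme and enzyme controls, AC50 via Hill equation.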
# [13] = Confirmatory qHTS for VERO E6 Cytotoxicity Assay: Counterscreen for SARS-CoV-2 CPE Assay (AID 1508605); note: nearly all actives have a fitted effect of over 60% in size
# [14] = Validation screen for inhibitors of Lassa infection (AID 463096)
# [15] = Inducers of the Endoplasmic Reticulum Stress Response (ERSR) in human glioma: Validation (AID 504836; active = well fitted curve in the direction sought with a large enough effect; an effect the other way counts as inactive or inconclusive)
# Procedure, shortened: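 ERSR induction read as luciferase luminescence (Bright-Glo, 10 min at room temperature) in stably transfected human U87-MG glioma cells exposed to compounds for 16 h, using GRP78 as sensor.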
# [16] = Primary qHTS for small molecule stabilizers of the endoplasmic reticulum resident proteome: Secreted ER Calcium Modulated Protein (SERCaMP) assay (AID 1508630; active = well fitted curve in the direction sought with a large enough effect; an effect the other way counts as inactive or inconclusive)
# Procedure, shortened: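 The SH-SY5Y reporter protocol was run at 3 concentrations up to 38.3 uM (primary) or 11 concentrations (follow-up): 16 h compound, 100 nM thapsigargin for 4 h, then extracellular luciferase luminescence.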
# [17] = KB-8-5-11 P-gp reporter qHTS against the NCATS DSHEA and TCM libraries (AID 1919977; active = well fitted curve in the direction sought with a large enough effect; an effect the other way counts as inactive or inconclusive)
# Procedure, shortened: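 P-gp-overexpressing KB-8-5-11 cells (500/well) were plated in colchicine-free DMEM with 10% FBS, attached ~4 h, then exposed to substance titrations for ~72 h at 37C. Viability was read by CellTiter-Glo luminescence.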
# [18] = NCATS anti-infectives library activity on HEK293 viability as a counter-qHTS vs the C. elegans viability qHTS (AID 1745854; active = well fitted curve in the direction sought with a large enough effect; an effect the other way counts as inactive or inconclusive;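 note: HEK293 cells exposed to compounds for 24 hr before the viability read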)
# Procedure, shortened: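 Counter-screen for cytotoxicity: HEK293, 24 hr, 37C, compounds up to 41.7 uM final (a dilution series, 1:5). Readout CellTiter-Glo luminescence, 10 min RT. Digitonin control, 83.3 uM final.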
compound,measurement,setting,value
Cc1ccc(NC(=O)C2(c3ccc4c(c3)OC(F)(F)O4)CC2)nc1-c1cccc(C(=O)O)c1,Potency,[1],0.0385 µM (active)
same,Potency,[2],0.0432 µM (active)
same,Potency,[3],0.0685 µM (active)
same,Potency,[4],0.0217 µM (active)
same,outcome,[5],inactive
same,Potency,[6],inactive
same,outcome,[7],inactive
same,Potency,[8],inactive
same,Potency,[9],inactive
same,"activity change, negative = inhibition",[9],-24.6%
C=C1C(=O)[C@@]23C(CC[C@@H]1[C@H]2O)[C@@]12CO[C@]3(O)[C@@H](O)[C@@H]1C(C)(C)CC[C@@H]2O (stereo partly specified),Potency,[1],9.68 µM (active)
same,Potency,[2],6.85 µM (active)
same,Potency,[3],2.17 µM (active)
same,Potency,[4],1.22 µM (active)
same,Potency,[10],10 µM (active)
CN(C)CCCN1c2ccccc2CCc2ccccc21,outcome,[11],inactive
same,outcome,[12],inactive
same,Potency,[1],inactive
same,Potency,[2],inactive
same,Potency,[3],inactive
same,Potency,[4],inactive
same,outcome,[5],inactive
same,outcome,[7],inactive
same,Potency,[13],inactive
same,Potency,[8],inactive
O=S(=O)(c1cccc2c(Cl)cccc12)N1CCCNCC1,outcome,[11],inactive
same,outcome,[12],inactive
same,Potency,[14],inactive
same,outcome,[15],inactive
same,Potency,[1],inactive
same,Potency,[2],inactive
same,Potency,[3],inactive
same,Potency,[4],inactive
same,Potency,[13],inactive
CCc1cc2c(cc1N1CCC(N3CCOCC3)CC1)C(C)(C)c1[nH]c3cc(C#N)ccc3c1C2=O,Potency,[1],inactive
same,Potency,[2],inactive
same,Potency,[3],inactive
same,Potency,[4],inactive
same,outcome,[5],inactive
same,Potency,[6],inactive
same,outcome,[7],inactive
same,Potency,[8],inactive
same,Potency,[9],inactive
same,"activity change, negative = inhibition",[9],-34.9% [at 27.1 µM]
CC1(C)OC1COc1c2occc2cc2ccc(=O)oc12 (stereo unspecified),Potency,[1],inactive
same,Potency,[2],inactive
same,Potency,[3],inactive
same,Potency,[4],inactive
same,Potency,[16],inactive
C/C=C1/CN2CC[C@]34C(=C(C=O)[C@@H]1C[C@H]23)Nc1c(O)cccc14,Potency,[1],inactive
same,Potency,[2],inactive
same,Potency,[3],inactive
same,Potency,[4],inactive
same,Potency,[16],inactive
COc1ccc(CCN(C)CCCC(C#N)(c2ccc(OC)c(OC)c2)C(C)C)cc1OC (stereo unspecified),outcome,[14],inactive
same,Potency,[1],inactive
same,Potency,[2],inactive
same,Potency,[3],inactive
same,Potency,[4],inactive
same,outcome,[5],inactive
same,outcome,[7],inactive
same,Potency,[8],inactive
CC(C)(CO)[C@@H](O)C(=O)NCCC(=O)O,Potency,[1],inactive
same,Potency,[2],inactive
same,Potency,[3],inactive
same,Potency,[4],inactive
same,outcome,[5],inactive
same,Potency,[6],inactive
same,outcome,[7],inactive
same,outcome,[17],inactive
COC1=C[C@]23CCCN2CCc2cc4c(cc2[C@@H]3[C@@H]1O)OCO4,Potency,[1],inactive
same,Potency,[2],inactive
same,Potency,[3],inactive
same,Potency,[4],inactive
same,Potency,[16],inactive
same,Potency,[18],inactive
O=C(O)/C=C/c1ccccc1,Potency,[1],inactive
same,Potency,[2],inactive
same,Potency,[3],inactive
same,Potency,[4],inactive
same,outcome,[5],inactive [at 114 µM]
same,Potency,[6],inactive
same,outcome,[7],inactive [at 114 µM]
same,Potency,[8],inactive
same,"activity change, negative = inhibition",[9],-30.4% [at 114 µM]
same,outcome,[17],inactive
CCN1C[C@]2(C)CC[C@H](OC)[C@]34C5C[C@@H]6CC[C@@](O)(C5C(=O)O6)C(C13)[C@@H](OC(=O)c1ccccc1)C24,Potency,[1],inactive
same,Potency,[2],inactive
same,Potency,[3],inactive
same,Potency,[4],inactive
same,Potency,[16],inactive
